High-throughput results (PubChem)
Only some compounds are listed: those with a hit (about 6.8% of all), similar ones and a draw of the others.
SW480 rereplic: A quantitative high throughput screen for small molecules that induce DNA re-replication in SW480 colon adenocarcinoma cells; SW480 DNA re-replication, Hoechst DNA content imaging, 48 h; Potency, µM (titrated, usually from 46.1 µM), for inactives: at the top dose re-replication activation, hits mostly activators; 340,000 compounds, 1.8% hits; AID 624297, 2012; also: % of control where 0% means no effect; nearly all actives have a fitted effect of over 55% in size
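Readout is total intensity of Hoechst-stained nuclei, excited at 405 nm and collected at 500-530 nm. Compound treatment lasted 48 hr at 37 C in 5% CO2 before staining.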
KB-V1 cytotox: qHTS assay for MDR1-selective chemotherapeutics: Primary screen using the drug-selected MDR subline cells KB-V1 | AID 1347076, 2019 | KB-V1 MDR cells viability, CellTiter-Glo, 72 h | Potency, µM (series often up to 46.1 µM), hits mostly cytotoxic | 400,000 compounds, 3.4% hits; also: % is scaled to controls: 0 for no effect and ±100 for the full control effect; nearly all actives have a fitted effect of over 60% in size
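qHTS viability screen in drug-selected KB-V1 MDR cells: 72 h compound treatment at 37 degrees C, ATP luminescence end point.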
PINK1 modulator: A Quantitative High throughput Screen to Identify Chemical Modulators of PINK1 Expression. PINK1 immunofluorescence, high-content cytometry, 24 h. Potency, µM (top dose mostly 76.6 µM), inactives show at the highest dose activation (PINK1 increase), hits mostly activators. 410,000 compounds, 0.2% hits. AID 624263, 2012; active = well fitted activation curve with a large enough effect; inconclusive = small, poorly fitted or top-dose-only effect; cell line not stated here; also: % of control where 0% means no effect; nearly all actives have a fitted effect of over 65% in size
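Measures PINK1 amount and localization on or inside mitochondria by immunofluorescence. Stable cells get compounds at 5 concentrations for 24 hours before fixation and staining; CCCP controls included.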
MCF10A rerep: A quantitative high throughput screen for small molecules that induce DNA re-replication in MCF 10a normal breast cells. MCF 10A DNA re-replication, Hoechst nuclear intensity, 48 h. Potency, µM (series often up to 46.1 µM), for inactives: at the top dose activity, positive = re-replication, hits mostly activators. 350,000 compounds, 2.9% hits. AID 624296, 2012; also: % of control where 0% means no effect; nearly all actives have a fitted effect of over 50% in size
KB-3-1 cytotox: qHTS assay for MDR1-selective chemotherapeutics: Primary screen using the parental adenocarcinoma cell KB-3-1; KB-3-1 viability, CellTiter-Glo ATP luminescence, 72 h; Potency, µM (series often up to 46.1 µM), most hits filed as cytotoxic; 400,000 compounds, 1.4% hits; AID 1347075, 2019; also: % is scaled to controls: 0 for no effect and ±100 for the full control effect; nearly all actives have a fitted effect of over 60% in size
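Here the drug-naive KB-3-1 line serves as comparator for MDR sub-line selectivity; cells received compound titrations, 72 h at 37 °C, then CellTiter-Glo readout.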
PTAP TSG101 blk: qHTS Assay for Iinhibitors of HIV-1 Budding by Blocking the Interaction of PTAP/TSG101; Fluorescence polarization, FITC-PTAP peptide / Tsg101 binding; AID 493005, 2010; 340,000 tested, under 10 active; Tumor susceptibility gene 101 protein (Homo sapiens), Q99816; Potency, µM (highest dose often 115 µM), inactives show at the highest dose activity change, negative = inhibition, actives largely listed as inhibitors; active = well fitted inhibition curve with a large enough effect in the main read-out, with a control signal flat, not every such curve was filed as active; inconclusive = small, poorly fitted or top-dose-only effect, or effect the other way, or a change in a side signal; inactive = no such curve, though single readings can be large or run the other way; also: % of control where 0% means no effect
Target sequence (Q99816 whole entry, looked up): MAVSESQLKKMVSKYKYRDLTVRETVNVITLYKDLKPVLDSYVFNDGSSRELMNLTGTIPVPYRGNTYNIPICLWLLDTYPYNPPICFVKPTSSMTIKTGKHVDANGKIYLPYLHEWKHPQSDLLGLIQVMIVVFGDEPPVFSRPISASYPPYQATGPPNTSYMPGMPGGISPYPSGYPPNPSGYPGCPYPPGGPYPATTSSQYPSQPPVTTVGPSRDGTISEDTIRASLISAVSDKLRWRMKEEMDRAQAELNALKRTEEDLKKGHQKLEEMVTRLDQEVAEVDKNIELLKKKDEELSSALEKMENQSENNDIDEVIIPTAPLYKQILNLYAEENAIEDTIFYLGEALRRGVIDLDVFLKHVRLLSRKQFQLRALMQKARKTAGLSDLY
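Fluorescence polarization binding of Tsg101 binding domain (10 uM final) to FITC-labeled PTAP peptide (50 nM final) in HEPES pH 7.5 buffer with NaCl, Tween 20, EDTA, TCEP. Compounds added before peptide; binding 20 min at RT.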
An asterisk follows results filed as active; i = inactive; ? = inconclusive; / = not tested or not shown; [ ] = remark or other dose. Unless noted, calls follow the shape of the dose curve; as a rule, active = well fitted curve in the direction sought with a large enough effect; inconclusive = small, poorly fitted or top-dose-only effect, or another doubt; inactive = no such curve, though single readings can be large; an effect the other way counts as inactive or inconclusive. Potency is read from the fitted curve at half-maximal effect.

SMILES | SW480 rereplic | KB-V1 cytotox | PINK1 modulator | MCF10A rerep | KB-3-1 cytotox | PTAP TSG101 blk
CCN1C(=O)c2cccc3c(S(=O)(=O)N(C)C)ccc1c23 | / | 13µM* | -0.7% | / | i | /
O=C(CSc1nc2c([nH]c3ccccc32)c(=O)n1-c1ccc(F)cc1)N1CCCc2ccccc21 | / | ? | -3.0% | / | i | /
O=[N+]([O-])c1cccc(S(=O)(=O)N2CCN(c3nc(-c4ccccc4)nc4ccccc34)CC2)c1 | / | i | 0.1% | / | ? | /
CCOc1ccccc1NC(=O)CN1C(=O)COc2ccc(S(=O)(=O)N3CCCCCC3)cc21 | / | / | -0.9% | / | / | /
COc1ccc(S(=O)(=O)NCCc2sc(-c3cccnc3)nc2C)cc1 | / | ? | 0.1% | / | i | /
Cc1ccc(C)c(N2CCN(C(=O)Cn3c(=O)[nH]c4ccsc4c3=O)CC2)c1 | -1.2% | 20.6µM* | 0.0% | 9.4% | i | -2.2%
Cc1c(C(=O)NCc2cccc(C(F)(F)F)c2)sc(=O)n1Cc1ccc(S(=O)(=O)N(C)C)cc1 | / | ? | 0.6% | / | ? | /
O=C(O)c1ccc(/C=N/NC(=O)C(O)(c2ccccc2)c2ccccc2)cc1 | ? | i | -1.5% | -15.3% | i | -0.6%
O=C(Nc1ccc(-n2nncc2-c2ccco2)cc1)c1ccc(F)cc1 | ? | 16.4µM* | -0.4%[38.3 µM] | 26.1% | i | 0.0%
O=C(NC1CCCC1)c1cnn2c(C(F)(F)F)cc(-c3ccco3)nc12 | 0.1% | 5.17µM* | 0.6%[38.3 µM] | ? | i | /
CCc1c(C)sc2c1CCN(C(=O)Nc1cc(C)ccc1OC)C2c1ccc(F)cc1 (centres undefined) | / | i | 1.2% | / | i | /
COC(=O)c1ccc(OC)c(CSc2nnc(COc3ccccc3)o2)c1 | -0.7% | 20.6µM* | 5.1%[38.3 µM] | 3.8% | i | -6.8%
CCCCN(C)C1=CC2=CC(=C(C#N)C#N)CCC2CC1 (centres undefined) | -1.4% | ? | 12.6µM* | 3.3% | i | ?
COc1ccc(CNc2ncnc3cc(Cl)ccc23)cc1 | -2.7% | 20.6µM* | 1.2% | -4.0% | ? | 1.3%
COc1ccc(NC(=O)c2ccc(C#N)cc2)cc1NS(=O)(=O)c1ccc(F)cc1 | -1.3% | i | -0.3% | -4.2% | i | 0.0%
O=C(N/N=C/c1c[nH]c2ccccc12)C1CC1c1ccccc1 (centres undefined) | -1.4% | ? | -3.3% | 1.7% | i | 0.7%
CC(=O)Oc1ccc(C2=NN(c3ccccc3)C(c3ccccc3)C2)cc1 (centres undefined) | 18.4µM* | ? | 26.6% | 5.8µM* | ? | 0.6%
Cc1cccc(S(=O)(=O)c2c(N)n(/N=C/c3ccccc3)c3nc4ccccc4nc23)c1 | 12.0% | i | -1.2% | 16.2% | i | 0.3%
CCOC(=O)C1=C(Nc2ccccc2)CC(C)(O)C(C(=O)OCC)C1c1ccc(Cl)cc1 (centres undefined) | 8.2% | 20.6µM* | 13.0% | ? | ? | -1.0%
COc1cc(OC)cc(C(=O)NC(=S)N2CCCCCC2)c1 | -3.5% | 18.4µM* | 2.9% | -3.7% | i | 2.6%
COc1ccc(C[C@H](N)C(=O)N[C@H]2[C@@H](O)[C@H](n3cnc4c(N(C)C)ncnc43)O[C@@H]2CO)cc1 | ? | i | -0.6% | ? | 0.411µM* | 0.5%
O=S(=O)(c1ccc(F)cc1)N1CCN(c2nc(-c3ccccc3)nc3ccccc23)CC1 | / | i | 0.1% | / | ? | /
Cc1ccc2c(c1)N(CC(=O)OC(CC(C)C)C(=O)NC1CCCC1)C(=O)CO2 (centres undefined) | 1.9% | 3.66µM* | 2.5%[38.3 µM] | ? | i | /
CCOC(=O)c1ccc(N=C2SC(C(=O)Nc3ccccc3)CC(=O)N2C)cc1 (centres undefined) | / | i | -0.7% | / | i | /
COc1ccc(NC(=O)c2ccc([N+](=O)[O-])o2)cc1 | 2.59µM* | ? | -2.0% | 16.4µM* | 8.2µM* | 0.2%
SMILES | SW480 rereplic | KB-V1 cytotox | PINK1 modulator | MCF10A rerep | KB-3-1 cytotox | PTAP TSG101 blk
O=C(C1CC(=O)N(c2ccc3c(c2)OCCO3)C1)N1CCN(S(=O)(=O)c2cccc(F)c2)CC1 (centres undefined) | 0.4% | 20.6µM* | 2.0% | -0.7% | i | -3.8%
C[C@@]12C(=O)Nc3ccc(Br)cc3C(=O)N1[C@H]1c3cc(Br)ccc3OC[C@@H]1[C@@H]2c1ccccc1 | ? | i | 1.9% | -87.8% | i | 0.1%
O=C(CC(c1cccs1)N1Cc2ccccc2C1=O)Nc1cccc(F)c1 (centres undefined) | / | ? | -1.1% | / | i | /
CCCCCCCCOC(=O)c1c(CSC(=N)N)n(C)c2cc(Br)c(OC(C)=O)cc12 | ? | ? | -1.1% | 3.26µM* | i | 0.0%
COc1ccc(S(=O)(=O)N2CCCCCC2)cc1N(C)S(=O)(=O)c1ccc(C)cc1 | 19.3% | 2.59µM* | 1.5% | ? | i | 0.3%
CC(=O)Nc1ccccc1-c1nc2ccccc2n(CC(=O)c2ccc(Br)cc2)c1=O | / | i | 0.8% | / | i | /
COc1ccc(/C=N/OCC(=O)NC(c2ccccc2)c2ccccc2)c(OC)c1 | 3.4% | 23.1µM* | 9.5% | ? | i | 1.2%
CC(C)=CCC/C(C)=C/CC/C(C)=C/CC/C=C(\C)CC/C=C(\C)CCC=C(C)C | -0.6% | / | / | -2.4% | / | /
CC1CCC(NC(=O)C2(C)Cc3ccccc3C(=O)N2Cc2ccccc2Cl)CC1 (centres undefined) | / | / | -0.7% | / | / | /
O=C(NCCN1C(=O)S/C(=C\c2ccc(OC(F)F)cc2)C1=O)c1cnccn1 | 5.8µM* | 8.2µM* | 20.4% | 5.8µM* | 5.8µM* | 0.0%
CNC(=O)CSc1nc(N)c2c3c(sc2n1)CCC3 | -13.7% | 20.6µM* | 0.7%[38.3 µM] | ? | i | -5.0%
CCOC(=O)CN1C(=O)S/C(=C\c2ccc(-c3cccc(C(=O)O)c3C)o2)C1=O | 15.2% | i | -1.3% | 21.2% | i | 0.5%
Cc1nc(SCc2nc3ccc(Cl)cc3[nH]2)c2oc3ccccc3c2n1 | 24.8% | i | 4.7% | ? | i | 0.3%
COc1ccccc1NC(=O)c1sc2nc(C)c(C(=O)Nc3ccc(C)cc3C)c(-c3ccccc3Cl)c2c1N | / | / | -0.6% | / | / | /
CCOc1ccc(/C=C/C(=O)Nc2ccc(C(N)=O)cc2)cc1OC | -7.7% | i | 10.8% | 6.8% | ? | -0.7%
O=C(NNc1nc(-c2ccccc2)cs1)c1ccccc1 | 21.3% | 16.4µM* | 1.7% | ? | ? | -2.3%
Cc1ccc(CN2C(=O)c3ccccc3C2C(=O)NC2CCCCCC2)cc1 (centres undefined) | / | i | 0.7% | / | i | /
